Data on 31 molecules can be found in PubChem BioAssay (NCATS).

Molecules are shown by their SMILES. Results filed as inconclusive are left out. The source made the active and inactive calls. Unless noted, calls follow the shape of the full dose curve.

Test [1] in a line: qHTS for Inhibitors of the Functional Ribonucleoprotein Complex (vRNP) of Lassa (LASV) Arenavirus: LASV Primary Screen - GLuc reporter signal (AID 1347082; calls by dose curve; tested in HEK293 reporter line; also: nearly all actives have a fitted effect of over 60% in size; also: potency is read from the fitted curve at half-maximal effect).
The nature of test [2]: qHTS for Inhibitors of the Functional Ribonucleoprotein Complex (vRNP) of Lassa (LASV) Arenavirus: Viability assay - alamar blue signal for LASV Primary Screen (AID 1347083; calls by dose curve; tested in HEK293 reporter line; also: nearly all actives have a fitted effect of over 80% in size; also: potency is read from the fitted curve at half-maximal effect).
The nature of test [3]: qHTS for Inhibitors of the Functional Ribonucleoprotein Complex (vRNP) of Lymphocytic Choriomeningitis Arenaviruses (LCMV): Viability assay - alamar blue signal for LCMV Primary Screen (AID 1347085; calls by dose curve; tested in HEK293 reporter line; also: nearly all actives have a fitted effect of over 80% in size; also: potency is read from the fitted curve at half-maximal effect).
The target in test [4] is Nucleoprotein (Lymphocytic choriomeningitis virus (strain Armstrong)) (UniProt P09992). Nature of the test: qHTS for Inhibitors of the Functional Ribonucleoprotein Complex (vRNP) of Lymphocytic Choriomeningitis Arenaviruses (LCMV): LCMV Primary Screen - GLuc reporter signal (AID 1347086). Also: series mostly up to about 57 µM; nearly all actives have a fitted effect of over 70% in size.
Chain of Nucleoprotein (Lymphocytic choriomeningitis virus (strain Armstrong)) (P09992 whole entry, looked up): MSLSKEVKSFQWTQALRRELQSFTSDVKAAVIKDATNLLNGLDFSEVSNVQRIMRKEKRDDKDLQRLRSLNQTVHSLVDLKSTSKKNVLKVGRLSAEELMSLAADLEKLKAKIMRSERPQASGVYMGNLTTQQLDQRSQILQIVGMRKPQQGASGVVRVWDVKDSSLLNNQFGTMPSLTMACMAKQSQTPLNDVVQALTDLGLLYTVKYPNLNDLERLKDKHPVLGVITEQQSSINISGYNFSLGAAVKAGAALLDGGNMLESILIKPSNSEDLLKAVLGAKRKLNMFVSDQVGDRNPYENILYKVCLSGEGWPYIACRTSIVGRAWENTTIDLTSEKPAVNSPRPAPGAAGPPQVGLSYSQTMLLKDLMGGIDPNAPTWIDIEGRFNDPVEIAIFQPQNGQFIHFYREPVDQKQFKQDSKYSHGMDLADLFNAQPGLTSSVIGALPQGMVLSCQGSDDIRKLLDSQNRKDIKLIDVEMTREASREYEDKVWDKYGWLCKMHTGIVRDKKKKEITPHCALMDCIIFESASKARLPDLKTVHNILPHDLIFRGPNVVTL

As to `O=C(C=Cc1ccc(O)cc1)c1ccc(O)cc1O`, the Potency entry in test [1], in test [2] and in test [3] was “inactive” each time.

On to `CCC12CCCN3CCC4(C(=C(C(=O)OC)C1)Nc1ccccc14)C32` (stereo not given), for which the Potency result in test [1], in test [2] and in test [3] was “inactive” each time.

Regarding `CC(=O)O[C@@H]1[C@H]2CC[C@@H]3[C@]1(C[C@@H](OC(C)=O)[C@@]1(O)C([C@@H]4O[C@@H]4C1(C)C)[C@]3(C)O)C[C@@]2(C)O` (stereo not given in full), the Potency entry in test [1], in test [2], in test [3] and in test [4] was “inactive” each time.

As for `CCS(=O)(=O)c1cccc(-c2cc(C(=O)NC3CCN(C)CC3)c(C)c3[nH]c4ncc(C)cc4c23)c1`, the Potency is 12.2 µM (active) in test [1], 6.85 µM (active) in test [2] and 6.11 µM (active) in test [3].

Take `C=CC(C)(C)c1c2occc2c(O)c2ccc(=O)oc12`: the Potency entry in test [1] and in test [2] was “inactive” throughout.

In the case of `CC(=O)OC1CCC2(C)C(COc3ccc4ccc(=O)oc4c3)C(C)(O)CCC2C1(C)C` (stereo not given), the Potency result in test [1], in test [2] and in test [3] was “inactive” throughout.

For `O=C(O)C1=CO[C@@H](O[C@@H]2O[C@H](CO)[C@H](O)[C@H](O)[C@H]2O)[C@@H]2C(CO)=CC[C@H]12`, the Potency entry in test [1], in test [2], in test [3] and in test [4] was “inactive” in each case.

`C/C=C/c1cc(OC)c2c(c1)[C@H](C)[C@@H](c1ccc(O)c(OC)c1)O2`: the Potency result in test [1], in test [2], in test [3] and in test [4] was “inactive” each time.

Regarding `COc1cccc2c1C(=O)c1c(O)c3c(c(O)c1C2=O)C[C@@](O)(C(=O)CO)C[C@H]3O[C@H]1C[C@H](N)[C@H](O)[C@H](C)O1`, the Potency is 13.7 µM (active) in test [1], 1.09 µM (active) in test [2] and 0.863 µM (active) in test [3].

Take `CC[C@H]1OC(=O)[C@H](C)C(=O)[C@H](C)[C@@H](O[C@H]2O[C@H](C)C[C@H](N(C)C)[C@@H]2O)[C@](C)(OC)C[C@@H](C)C(=O)[C@H](C)[C@H]2N(CCCCn3cnc(-c4cccnc4)c3)C(=O)O[C@]12C`: the Potency result in test [1], in test [2] and in test [3] was “inactive” each time.

Turning to `CC(=O)O[C@@H]1CC[C@@]2(C)[C@H](C1)[C@H](OC(C)=O)C[C@@H]1[C@@H]2C[C@H]2[C@@H]3CN4C[C@H](C)CC[C@H]4[C@H](C)[C@H]3CC[C@@]12O`, the Potency entry in test [1] and in test [2] was “inactive” in each case.

`CC(=O)[C@]1(O)Cc2c(O)c3c(c(O)c2[C@@H](O[C@H]2C[C@H](N)[C@@H](O)[C@H](C)O2)C1)C(=O)c1ccccc1C3=O`: the Potency is 10.9 µM (active) in test [1], 0.769 µM (active) in test [2] and 0.611 µM (active) in test [3].

`Cc1cc(Nc2nc(N[C@@H](C)c3ccc(F)cc3)c(C#N)cc2F)n[nH]1`: the Potency result in test [1] and in test [4] was “inactive” throughout. In addition, the results for the Potency in test [2] and in test [3] were 4.85 µM (active) and 10.9 µM (active), respectively.

With `CN1C(=O)[C@@H]2C[C@@]3([C@@]45C[C@H]6C(=O)N(C)[C@@H](Cc7ccccc7)C(=O)N6[C@@H]4Nc4ccccc45)c4ccccc4N[C@H]3N2C(=O)[C@@H]1Cc1ccccc1`, the Potency entry in test [1], in test [2], in test [3] and in test [4] was “inactive” throughout.

Regarding `CCCC1CCCC(=O)O1` (stereo not given), the Potency result in test [1], in test [2], in test [3] and in test [4] was “inactive” each time.

As to `Nc1ccn([C@@H]2O[C@H](CO)[C@H](O)C2(F)F)c(=O)n1`, in test [1], the Potency entry was “inactive”. Also, the Potency in test [2] and in test [3] was 0.968 µM (active) throughout.

Regarding `CCCCCCC1CCC(=O)O1` (stereo not given), the Potency entry in test [1], in test [2] and in test [3] was “inactive” each time.

Take `COc1c2ccoc2nc2c(OC)c(OCC(OC(C)=O)C(C)(C)O)ccc12` (stereo not given): the Potency result in test [1], in test [2], in test [3] and in test [4] was “inactive” each time.

In the case of `COc1ccc(-c2cc(=O)c3c(O)cc(O)c(-c4cc(-c5cc(=O)c6c(O)cc(OC)cc6o5)ccc4OC)c3o2)cc1`, the Potency entry in test [1] and in test [2] was “inactive” each time.

`COC(=O)C1C(O)CC2CCC1N2C` (stereo not given): the Potency entry in test [1], in test [2], in test [3] and in test [4] was “inactive” throughout.

On to `O=c1c(-c2ccc(O)cc2)coc2c(C3OC(CO)C(O)C(O)C3O)c(O)ccc12` (stereo not given), for which the Potency entry in test [1] and in test [2] was “inactive” throughout.

Consider `O=C1NC(=O)C(=Cc2ccc3nccc(-c4ccncc4)c3c2)S1`, for which the results for the Potency in test [1], in test [2] and in test [3] were 0.432 µM (active), 0.109 µM (active) and 0.273 µM (active), respectively.

In the case of `CC(=O)c1ccc[nH]1`, the Potency result in test [1] and in test [2] was “inactive” each time.

For `CCc1ccc(O)c(OC)c1`, the Potency result in test [1], in test [2], in test [3] and in test [4] was “inactive” throughout.

`COc1ccc([C@@H]2CC(=O)c3c(O)cc(O[C@@H]4O[C@H](CO)[C@@H](O)[C@H](O)[C@H]4OC4O[C@@H](C)[C@H](O)[C@@H](O)[C@H]4O)cc3O2)cc1O` (stereo not given in full): the Potency entry in test [1] and in test [2] was “inactive” each time.

For the molecule `CO[C@H]1O[C@@H]2O[C@@]3(C)CC[C@@H]4[C@@H](C)CC[C@@H]([C@H]1C)[C@@]24OO3`, the Potency result in test [1] and in test [2] was “inactive” throughout.

For `Cc1cc(Nc2ncc3c(n2)N(C)C(=O)N(c2cc(NC(=O)c4cccc(C(F)(F)F)c4)ccc2C)C3)n(C)n1`, the Potency in test [1] was 3.85 µM (active); in test [2], 0.611 µM (active); in test [3] it was 1.53 µM (active).

Regarding `COC(/C(C)=C/C=C/C(C)=C/c1coc(C)n1)C(C)C1CC(O)C2(C)OC2C=CC(C)C2CC(CC(=O)O2)CC2OC2C(=O)O1` (stereo not given), the Potency result in test [1] and in test [2] was “inactive” in each case.

Take `COc1cc2nc(-c3cc(F)ccc3O)nc(N[C@@H]3CNC[C@@H]3C(C)(C)O)c2cc1OC`: the Potency in test [1] is 1.37 µM (active); in test [2], 1.09 µM (active); in test [3] it was 8.63 µM (active).

With `CC1(C)C(N(O)C(=O)Nc2ccc(Cl)cc2)N(c2ccc(Cl)cc2)C(=O)N1CC(=O)NN=CC=Cc1ccc([N+](=O)[O-])o1` (stereo not given), the Potency entry in test [1], in test [2], in test [3] and in test [4] was “inactive” in each case.

Consider `CN[C@@H]1CN(c2ccc3c(=O)c(C(=O)O)cn(-c4nccs4)c3n2)C[C@@H]1OC`, for which the Potency entry in test [1] is “inactive”. The Potency in test [2] was 10.6 µM (active); in test [3], 15 µM (active).
